This assay deals with HpdR/P_H16_RS18295 3-hydroxypropanoate biosensor (pEH010). Description: relative induction of RFP reporter vs primary effector; higher = stronger activation. The following applies: inducer concentration 5 mM; 6 h; Cupriavidus necator H16; minimal medium + 0.4% gluconate. As for the experimental part: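 Orthogonality screen of 21 primary inducers against 21 transcription factor/inducible promoter–mRFP biosensors in C. necator H16 in minimal medium, robotic 96-well format, 5 mM inducer, 30 °C. OD-normalised RFP fluorescence was read 6 h later and expressed as relative induction (%) = 100 × (FL compound − FL uninduced)/(FL primary inducer − FL uninduced); mean of n=4. Cognate pairs (100% by definition) omitted.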
For `O=C(O)c1ccccc1` [benzoate], the “relative induction of RFP reporter” value was -0.293%.
For `CC(=O)C(C)O` (stereo unspecified) [acetoin], the “relative induction of RFP reporter” value was -0.347%.
For `C=C(CC(=O)O)C(=O)O` [itaconate], the “relative induction of RFP reporter” value is -0.14%.
Regarding `O=C(O)C(O)C(O)C(=O)O` (stereo unspecified) [tartrate], the “relative induction of RFP reporter” value is -0.0938%.
The figure for `O=C(O)C1CCCCC1` [cyclohexane-1-carboxylate] is -0.461%; for `N[C@@H](Cc1ccc(O)cc1)C(=O)O` [L-tyrosine] it is -0.292%; for `N[C@@H](Cc1ccccc1)C(=O)O` [L-phenylalanine] it is -0.399%.
In the case of `OC1OC[C@H](O)[C@H](O)[C@H]1O` (mixture of isomers) [L-arabinose], the “relative induction of RFP reporter” value was 0.017%.
For `Nc1ccccc1C(=O)C[C@H](N)C(=O)O` [L-kynurenine], the “relative induction of RFP reporter” value was -0.129%.
As to `O=C(O)c1ccccc1O` [salicylate], the “relative induction of RFP reporter” value worked out at 0.195%.
As for `NCCC(=O)O` [β-alanine], the “relative induction of RFP reporter” value was 0.231%.
Take `O=c1[nH]c(=O)c2nc[nH]c2[nH]1` [xanthine]: the “relative induction of RFP reporter” value was 0.1%.
With `O=C(O)c1ccc(O)c(O)c1` [3,4-dihydroxybenzoate], the “relative induction of RFP reporter” value was -0.0358%.
`O=C(O)CS(=O)(=O)O` [sulfonatoacetate]: the “relative induction of RFP reporter” value was -0.0436%.
On to `O=C(O)C(=O)c1ccccc1` [phenylglyoxylate], for which the “relative induction of RFP reporter” value is -0.296%.
On to `O=CO` [formate], for which the “relative induction of RFP reporter” value is 0.0754%.

(Values after the supplement of paper PMC7057948, “A genome-wide approach for identification and characterisation of metabolite-inducible systems” (Nature Communications, 2020).)
